# Out of some 340,000 compounds screened, about 800 (0.24%) were called active.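 Rule for the calls: active = activation above the mean over all tested compounds plus 3 SD (cut at about 30% in these data); inactive = the rest.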 The list comes from a sample in which actives are over-represented; it also holds similar structures and randomly drawn compounds.
# Target: Troponin I, cardiac muscle (Homo sapiens) + Troponin T, cardiac muscle (Homo sapiens) + Troponin C, slow skeletal and cardiac muscles (Homo sapiens) (UniProt P19429+P45379+P63316)
# Test: calcium sensitizers of cardiac thin filaments – biochemical, IANBD-TnC fluorescence, EC20 calcium, primary screen (AID 493008);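 note: rise in fluorescence read as greater calcium sensitivity of cardiac thin filaments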
# Conditions: IANBD-labeled TnC RTF fluorescence at EC20 calcium; at 7.2 µM; active compounds read high; 0% EC20 calcium, 100% full calcium
row,Compound,activation
1,CCOc1cc(/C=C(\C#N)c2nc(-c3cccs3)c(NC(C)=O)s2)ccc1O,53.3% (active)
2,CCOC(=O)/C(C#N)=C/c1ccc(N2CCN(Cc3ccccc3)CC2)cc1,42.2% (active)
3,COc1ncnc2c1N=C1CC(C)(C)CC(N)=C1S2,30.1% (active)
4,CCCN(CCC)c1nc2c(C)cccn2c(=O)c1/C=C1/SC(=S)N(Cc2ccco2)C1=O,34% (active)
5,COc1ccccc1N(CC(=O)Nc1ccc(C)cc1Cl)S(=O)(=O)c1cccs1,-7.85% (inactive)
6,CCOc1cc(-c2cc(-c3ccc(NC(C)=O)cc3)nc(N)c2C#N)ccc1O,-2.6% (inactive)
7,CCCCNC(=O)C(C)N(CCN(C)C)C(=O)CCCCCN1C(=O)NC(c2ccc(Cl)cc2)C(C(=O)OCc2ccccc2)=C1C (stereo not given),-4% (inactive)
8,O=c1ccc(S(=O)(=O)N2CCCC2)cn1Cc1nc(-c2ccccc2)no1,-2.09% (inactive)
9,Cc1nn(-c2ncccn2)c2c1C(=O)CC(C)(C)C2Br (stereo not given),1.48% (inactive)
10,CN(C)S(=O)(=O)c1cc(NC(=O)CN2C(=O)NC3(CCCc4ccccc43)C2=O)ccc1Cl (stereo not given),5.19% (inactive)
11,O=C(NC1=CC(=O)c2ccccc2C1=O)c1ccccc1,-2.47% (inactive)
12,CCCN(CCC)S(=O)(=O)c1ccc(C(=O)N2CC3CCC(CC3)C2)cc1,-0.05% (inactive)
13,COc1cccc2c1C(=O)c1c(O)c3c(c(O)c1C2=O)CC(O)(C(C)=NNC(=O)c1ccc(Cl)c(Cl)c1)CC3OC1CC(N)C(O)C(C)O1 (stereo not given),220% (active)
14,CC1CN(Cc2ccccc2)C(=S)NC1=O (stereo not given),-1.27% (inactive)
15,CC(C)OC(=O)C(C#N)c1nc2ccccc2nc1N1CCN(Cc2ccccc2)CC1 (stereo not given),-2.43% (inactive)
16,Oc1ccc(-c2nc3ccccc3nc2-c2ccc(O)cc2O)c(O)c1,2.23% (inactive)
17,COc1ccc(-c2cc(C(=O)N3CCN(c4ccc(F)cc4)CC3)no2)cc1,-6.29% (inactive)
18,C/C(N)=C(/C#N)C(=O)COC(=O)C1=NN(c2ccccc2)C(=O)CC1,1.28% (inactive)
19,S=C(Nc1ccc2c(c1)OCO2)N1CCCC1,8.04% (inactive)
20,Oc1[nH]c2ccccc2c1N=Nc1c(F)c(F)c(F)c(F)c1F,3.02% (inactive)

row,Compound,activation
1,CCN(CC)CCn1c2ccc(Cl)cc2c2nc(C)sc21,1.89% (inactive)
2,OC1CN=C2Sc3ccccc3N2C1 (stereo not given),-0.74% (inactive)
3,CCc1ccc2ncc(C(=O)c3ccccc3)c(N3CCOCC3)c2c1,6.46% (inactive)
4,CCC1(C)COC(c2ccc(OC)c(OC)c2)OC1 (stereo not given),15.5% (inactive)
5,O=C1Nc2ccccc2/C1=C/c1ccnc2ccccc12,3.84% (inactive)
6,Cc1ccccc1NC(=O)CCNS(=O)(=O)c1ccc2[nH]c(=O)oc2c1,-6.99% (inactive)
7,CC1=C(C(N)=O)C(c2ccc(Br)cc2)n2ncnc2N1 (stereo not given),-0.09% (inactive)
8,O=C(COC(=O)c1ccncc1)Nc1ccc2c(c1)OCO2,-5.52% (inactive)
9,C[C@H](NC(=O)c1ccccc1Cl)C(=O)OCCOc1cccc(Cl)c1,1.17% (inactive)
10,CCCC1OC23CCCCC2C(C#N)(C#N)C1(C#N)C(=N)O3 (stereo not given),35% (active)
11,O=C(COC(=O)c1ccc(S(=O)(=O)Nc2ccccc2)cc1)NCC1CCCO1 (stereo not given),-3.25% (inactive)
12,Cc1cc(OC(C)C(=O)NC2CC(C)(C)NC(C)(C)C2)c2c(C)cc(=O)oc2c1 (stereo not given),-6.45% (inactive)
13,CCOC(=O)N1CCC(c2cc(=O)n(-c3ccccc3)[nH]2)CC1,2.7% (inactive)
14,CN1C(=O)c2cccc3c(N)ccc(c23)C1=O,1160% (active)
15,COc1ccc(C23NCCN2C(=O)c2ccccc23)cc1 (stereo not given),-1.61% (inactive)
16,CC1(C)CC(=O)C/C(=N\NC(=O)c2cccs2)C1,9.93% (inactive)
17,CCN(CC)c1ccc2oc(=O)c(C)nc2c1,59.9% (active)
18,COc1ccccc1-n1nnnc1S(=O)(=O)Cc1ccc(Cl)cc1,-4.59% (inactive)
19,O=C(Cn1cnc2ccccc21)Nc1ccccc1-c1ccccc1,-3.39% (inactive)
20,COCCCNC(=O)C1CCN(c2ccc(N3CCOCC3)nn2)CC1,1.09% (inactive)

row,Compound,activation
1,CSC1=NCCN1C(=O)Cc1cccc2ccccc12,-2.5% (inactive)
2,O=C(COC(=O)c1cccc(Br)c1)Nc1cccc2c1C(=O)c1ccccc1C2=O,-3.82% (inactive)
3,O=C(/C=C/c1ccc2c(c1)OCCO2)c1ccc(O)cc1,-0.07% (inactive)
4,CCOc1ccc(OCC(=O)OC(C)C(=O)NC2CCCCC2C)cc1 (stereo not given),0.95% (inactive)
5,COC(=O)Cc1c(-c2[nH]c3ccccc3c2CC(=O)OC)[nH]c2ccccc12,0.63% (inactive)
6,CCCCCNC(=O)C1c2ccccc2Oc2ccccc21,4.69% (inactive)
7,NS(=O)(=O)c1ccc(NC(=O)COC(=O)c2c3c(nc4ccccc24)/C(=C\c2ccc4c(c2)OCO4)CCC3)cc1,4.91% (inactive)
8,O=C(CSc1nnc(C2CC2)n1Cc1ccccc1)Nc1cccnc1Cl,1.37% (inactive)
9,CC1(C)Cc2nc3sc4c(SCC(=O)NC(c5ccccc5)c5ccccc5)ncnc4c3cc2CO1,-4.73% (inactive)
10,O=C(CC12CC3CC(CC(C3)C1)C2)Nc1ccc2c(c1)COC2=O,-1.12% (inactive)
11,S=C(Nc1ccccc1)Nc1ccc2ccccc2c1,-10.4% (inactive)
12,O=S(=O)(NCCc1ccc(Cl)cc1)c1cccs1,-0.86% (inactive)
13,COc1ccc(N(C(=O)CNC(=O)c2ccco2)C(C(=O)NCC2CCCO2)c2ccccc2)cc1Cl (stereo not given),-5.45% (inactive)
14,Cc1nc(N)sc1-c1ccccc1,-3.97% (inactive)
15,CNc1nc2c(C)cccn2c(=O)c1C=Nc1ccc(OC)cc1,-1.57% (inactive)
16,O=C(NCCc1c[nH]c2ccccc12)C1CCN(Cc2ccc(Br)cc2)CC1,-15.1% (inactive)
17,C[n+]1ccc(/C=C/c2c[nH]c3ccccc23)cc1,154% (active)
18,Cc1cccc(C)c1NC(=O)CCCSc1nnc(-c2ccco2)n1-c1ccccc1,-3.75% (inactive)
19,Cc1ccc(C(=O)N/C(=C/c2ccco2)C(=O)NCCc2c[nH]c3ccccc23)cc1C,-3.2% (inactive)
20,CCCC(O)(CCC)C(=O)NN(C(=O)CCl)c1cccc(C)c1,-2.77% (inactive)
